25 molecules from PubChem BioAssay (Tox21) can be followed below.

Values without a mark were called inactive. Results filed as inconclusive are left out. Calls of active or inactive are those of the source. Unless noted, calls come from the whole dose curve; as a rule, active = well fitted curve in the direction sought with a large enough effect in the repeat runs; inconclusive = weak or mixed curves; inactive = no such curve, though single readings can be large; an effect the other way counts as inactive or inconclusive.

The nature of experiment [1]: A CellTox Green Cytotoxicity Assay to monitor cytotoxicity in HepG2 cells - 8 hour (AID 1224890). Note: nearly all actives have a fitted effect of over 45% in size. An outline of the steps:
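Nonlytic assay: viable cells exclude the dye, so fluorescence scales with cell death. HepG2 at 600 cells/well, compounds added after 5 h, signal read across 40 h.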

Experiment [2] in a line: qHTS assay to identify small molecule antagonists of the estrogen receptor alpha (ER-alpha) signaling pathway using the BG1 cell line in the presence of 0.1 nM 17-beta-estradiol - cell viability counter screen (AID 1259241). Note: nearly all actives have a fitted effect of over 40% in size. In outline: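 VM7Luc4E2, 4,000 cells/well, phenol red-free medium + 10% charcoal-stripped FBS; 24 hr plating; cpd + 0.1 nM E2 final, 22 hr 37C/5% CO2; CellTiter-Fluor 30 min, fluorescence.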
In general terms: In qHTS, concentration-response curves come from the screen itself.

The nature of experiment [3]: qHTS assay to identify small molecule antagonists of the androgen receptor (AR) signaling pathway using the MDA cell line in the presence of 0.5 nM R1881 - cell viability counter screen (AID 1259242). Note: nearly all actives have a fitted effect of over 45% in size. An outline of the steps:
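R1881 at 0.5 nM final stimulated MDA-kb2 cells during 16 hr compound treatment at 37C. Cytotoxicity read: CellTiter-Fluor fluorescence after 30 min.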

Experiment [4] has as its target Androgen receptor (Homo sapiens) (UniProt P10275). As to the kind of experiment: qHTS assay to identify small molecule antagonists of the androgen receptor (AR) signaling pathway using the MDA cell line in the presence of 0.5 nM R1881 (AID 1259243). Note: nearly all actives have a fitted effect of over 50% in size. Note: potency is the fitted concentration of half-maximal effect. An outline of the steps:
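We exposed MDA-kb2 cells to compounds under 0.5 nM R1881 stimulation for 16 hr at 37C and quantified MMTV-driven luciferase by luminescence.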

In experiment [5] the target is Estrogen receptor (Homo sapiens) (UniProt P03372). Kind of experiment: qHTS assay to identify small molecule antagonists of the estrogen receptor alpha (ER-alpha) signaling pathway using the BG1 cell line in the presence of 0.1 nM 17-beta-estradiol (AID 1259244). Note: nearly all actives have a fitted effect of over 50% in size. In outline: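 VM7Luc4E2; 4xERE-luciferase; 0.1 nM E2 final; 22 h co-incubation, 37C; ONE-Glo luminescence after 30 min at room temperature.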
Chain of Estrogen receptor (Homo sapiens) (P03372 whole entry, looked up): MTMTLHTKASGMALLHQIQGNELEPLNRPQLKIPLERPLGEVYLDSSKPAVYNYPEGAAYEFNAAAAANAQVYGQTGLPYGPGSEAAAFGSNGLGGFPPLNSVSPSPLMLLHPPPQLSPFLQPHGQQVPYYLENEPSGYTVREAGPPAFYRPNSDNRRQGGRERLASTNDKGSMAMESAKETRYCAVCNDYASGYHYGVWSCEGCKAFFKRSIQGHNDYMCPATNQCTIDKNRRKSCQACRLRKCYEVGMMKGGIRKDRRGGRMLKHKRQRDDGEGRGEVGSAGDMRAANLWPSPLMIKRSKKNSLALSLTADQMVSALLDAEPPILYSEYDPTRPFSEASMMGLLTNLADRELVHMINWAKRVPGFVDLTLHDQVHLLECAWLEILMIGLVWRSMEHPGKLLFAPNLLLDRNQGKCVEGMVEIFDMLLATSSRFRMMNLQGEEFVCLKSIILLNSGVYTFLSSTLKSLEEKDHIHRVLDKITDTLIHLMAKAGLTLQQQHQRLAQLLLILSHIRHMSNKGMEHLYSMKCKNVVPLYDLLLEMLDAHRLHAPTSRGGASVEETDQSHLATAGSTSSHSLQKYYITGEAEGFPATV

The nature of experiment [6]: qHTS assay to identify small molecule HDAC inhibitors (AID 1259364). For activity change, negative = inhibition: top concentration of the series differs between compounds. Note: potency is the fitted concentration of half-maximal effect.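 Note: wild-type HCT-116 cells with endogenous class I/II HDAC activity; nearly all actives have a fitted effect of over 45% in size.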 An outline of the steps: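 Relative class I and II HDAC activity is taken from the luminogenic signal in HCT-116 cells, with compound exposure 2 hr and reagent development 30 min at room temperature.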
A short description of experiment [7]: qHTS assay to identify small molecule HDAC inhibitors - cell viability counter screen (AID 1259365). Note: series mostly up to about 92 µM; nearly all actives have a fitted effect of over 50% in size. An outline of the steps:
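Luminescence from CellTiter-Glo, developed 30min at room temperature, reports viability of wild-type HCT-116 cells treated 2hr with compounds at 37 C and 5% CO2 after overnight plating.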

Experiment [8] is described as follows: qHTS assay to identify small molecule agonists of the sonic hedgehog signaling (Shh) pathway - cell viability counter screen (AID 1259366). Note: nearly all actives have a fitted effect of over 50% in size. In outline:
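Cytotoxicity counter screen run in the same wells as the Shh reporter assay. NIH/3T3 cells carrying a Gli1 response element–driven luciferase were treated with DMSO-dissolved compounds for 24hr, and live-cell protease activity was measured with CellTiter-Fluor.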

Experiment [9] in a line: qHTS assay to identify small molecule antagonists of the sonic hedgehog signaling (Shh) pathway - cell viability counter screen (AID 1259367). Note: nearly all actives have a fitted effect of over 55% in size. An outline of the steps: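 NIH/3T3-derived Gli1-Luc reporter cells, 2,000/well, plated 4 hr before compound addition, then stimulated with conditioned medium for 24 hr at 37C. Viability measured in the same wells by CellTiter-Fluor fluorescence, reagent added at 23 hr for 1 hr.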

The nature of experiment [10]: qHTS assay to identify small molecule phospholipidosis (PLD) inducers (AID 1259344; active = well fitted curve in the direction sought with a large enough effect; an effect the other way counts as inactive or inconclusive). An outline of the steps:
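HepG2 cells, 900/well, treated with compound plus LipidTOX Red for 24 h at 37 C; amiodarone positive and DMSO negative controls. Fixed with paraformaldehyde/Hoechst, then high-content imaging scored LipidTOX pit count and integrated intensity per well and per cell.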
% is set by controls: 0 for no effect and ±100 for the full control effect.

Chain of Androgen receptor (Homo sapiens) (P10275 whole entry, looked up): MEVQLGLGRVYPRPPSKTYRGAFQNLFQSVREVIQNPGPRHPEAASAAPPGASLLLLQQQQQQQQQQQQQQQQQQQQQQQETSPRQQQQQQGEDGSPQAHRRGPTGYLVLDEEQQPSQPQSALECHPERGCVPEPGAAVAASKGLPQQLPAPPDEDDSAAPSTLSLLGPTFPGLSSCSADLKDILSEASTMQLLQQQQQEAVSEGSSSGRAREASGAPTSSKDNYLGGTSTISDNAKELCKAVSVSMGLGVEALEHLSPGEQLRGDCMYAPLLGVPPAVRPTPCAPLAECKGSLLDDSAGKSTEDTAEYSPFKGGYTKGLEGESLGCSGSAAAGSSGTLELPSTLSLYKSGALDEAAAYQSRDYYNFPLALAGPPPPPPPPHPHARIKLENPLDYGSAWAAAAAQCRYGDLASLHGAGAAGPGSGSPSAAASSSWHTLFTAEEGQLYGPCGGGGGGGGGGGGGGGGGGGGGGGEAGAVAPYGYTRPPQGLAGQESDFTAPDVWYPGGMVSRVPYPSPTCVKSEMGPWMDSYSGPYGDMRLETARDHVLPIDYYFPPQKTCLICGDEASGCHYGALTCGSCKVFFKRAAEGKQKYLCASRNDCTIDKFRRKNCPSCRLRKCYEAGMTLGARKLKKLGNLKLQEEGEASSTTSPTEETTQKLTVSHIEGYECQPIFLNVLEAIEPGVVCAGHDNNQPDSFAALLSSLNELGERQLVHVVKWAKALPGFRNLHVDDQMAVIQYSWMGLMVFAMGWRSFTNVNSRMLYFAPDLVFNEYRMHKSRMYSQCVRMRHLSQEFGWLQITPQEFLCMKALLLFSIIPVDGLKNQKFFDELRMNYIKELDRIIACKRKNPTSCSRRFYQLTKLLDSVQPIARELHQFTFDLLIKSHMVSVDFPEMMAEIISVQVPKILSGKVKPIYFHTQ

Regarding `CC(C)CCCC(C)NCCC(C)C` (stereo unspecified), the Potency result in [1], in [4], in [6] and in experiment [8] was “inactive” each time. Also, the result in [2], in [3], in [5], in [7] and in experiment [9] was inactive.
For `Nc1[nH]c(=O)ncc1F`, the Potency entry in [1], in experiment [10] and in experiment [6] was “inactive” in each case. The outcome in experiment [2], in experiment [3], in experiment [5] and in experiment [7] was inactive.
Regarding `CCN1CCN(c2cc3c(cc2F)c(=O)c(C(=O)O)cn3C2CC2)CC1`, the Potency entry in experiment [1], in [4], in experiment [10], in [6] and in experiment [8] was “inactive” each time. Further, the result in [2], in [3] and in experiment [7] was inactive.
For `NC(N)=NS(=O)(=O)c1ccc(N)cc1`, the Potency entry in experiment [1], in experiment [4], in [10], in [6] and in [8] was “inactive” throughout. In addition, the result in experiment [2], in experiment [3], in experiment [5], in [7] and in experiment [9] was inactive.
As for `CN(C)CCn1nnnc1SCC1=C(C(=O)O)N2C(=O)[C@@H](NC(=O)Cc3csc(N)n3)[C@H]2SC1`, the Potency entry in experiment [1], in experiment [4], in experiment [10], in experiment [6] and in experiment [8] was “inactive” each time. Further, the outcome in [2], in experiment [3], in experiment [7] and in experiment [9] was inactive.
For the molecule `CCCCCCOC(=O)CC(CC(=O)OCCCCCC)(OC(=O)CCC)C(=O)OCCCCCC`, the Potency result in experiment [1], in experiment [4], in [6] and in experiment [8] was “inactive” in each case. Besides, the result in experiment [2], in experiment [3], in experiment [5] and in experiment [7] was inactive.
As to `OCCN1C[C@H](O)[C@@H](O)[C@H](O)[C@H]1CO`, the Potency entry in [1], in experiment [4], in experiment [10], in experiment [6] and in [8] was “inactive” each time. In addition, the result in [2], in [3], in [5], in experiment [7] and in experiment [9] was inactive.
In the case of `COc1cc(CCC(C)=O)ccc1O`, the Potency entry in [1], in experiment [4], in experiment [6] and in experiment [8] was “inactive” throughout. In addition, the result in experiment [2], in [3] and in [7] was inactive.
In the case of `O=c1[nH]c2ccccc2c(=O)n1CCCl`, the Potency entry in experiment [1], in experiment [4], in experiment [6] and in experiment [8] was “inactive” throughout. In addition, the outcome in experiment [2], in [3] and in experiment [7] was inactive.
As to `O=C(O)c1ccc[n+]([O-])c1`, the Potency entry in experiment [1], in [4], in experiment [10], in experiment [6] and in experiment [8] was “inactive” in each case. Besides, the outcome in experiment [2], in experiment [3], in experiment [5], in experiment [7] and in experiment [9] was inactive.
`CCOC(=O)Nc1ccc2c(c1)N(C(=O)CCN1CCOCC1)c1ccccc1S2`: the Potency result in [1], in experiment [4], in experiment [10], in [6] and in experiment [8] was “inactive” in each case. For the same molecule, the outcome in experiment [2], in experiment [3], in [5], in [7] and in experiment [9] was inactive.
For `CC(C)CCCCCCN`, the Potency result in [1], in [4], in [6] and in [8] was “inactive” throughout. Further, the result in [2], in experiment [3], in experiment [5] and in experiment [7] was inactive.
For the molecule `NCC[C@H](O)C(=O)N[C@@H]1C[C@H](N)[C@@H](O[C@H]2O[C@H](CN)[C@@H](O)[C@H](O)[C@H]2O)[C@H](O)[C@H]1O[C@H]1O[C@H](CO)[C@@H](O)[C@H](N)[C@H]1O`, in experiment [1], the cytotoxicity increase was -0.472% [at 0.29 µM]. Moreover, the activity change, negative = cytotoxicity in experiment [2] was 7.28% [at 0.349 µM]; in [7], 1.82% [at 0.349 µM]. Besides, the results for the viability change, negative = cytotoxic in experiment [3], in experiment [8] and in experiment [9] were 0.273% [at 0.349 µM], 2.12% [at 0.349 µM] and 1.11% [at 0.349 µM], respectively. Besides, in [4], the activity, negative = inhibition was 0.695% [at 0.349 µM]. Besides, the activity change, negative = inhibition in experiment [5] was 9.86% [at 0.349 µM]; in experiment [6], 5.91% [at 0.349 µM]. Also, the Potency entry in [10] was “inactive”.
As to `CCN1CCCC1CNC(=O)c1cc(S(N)(=O)=O)ccc1OC` (stereo unspecified), the Potency entry in experiment [1], in experiment [4], in experiment [6] and in [8] was “inactive” in each case. In addition, the outcome in experiment [2], in [3] and in [7] was inactive.
With `O=S(=O)(O)c1ccccc1O`, the Potency entry in [1], in [4], in experiment [6] and in experiment [8] was “inactive” throughout. For the same molecule, the outcome in [2], in experiment [3], in experiment [5], in experiment [7] and in [9] was inactive.
Regarding `CCCOCC(C)OCC(C)O` (stereo unspecified), the Potency result in experiment [1], in experiment [4], in experiment [6] and in experiment [8] was “inactive” throughout. For the same molecule, the result in [2], in experiment [3], in [7] and in [9] was inactive.
As for `Cc1ncc(CSSCc2cnc(C)c(O)c2CO)c(CO)c1O`, the Potency entry in experiment [1], in experiment [4], in [10], in [6] and in experiment [8] was “inactive” each time. Moreover, the outcome in experiment [2], in experiment [3], in experiment [5] and in experiment [7] was inactive.
Turning to `CC1=CCC2C(C1)C2(C)C` (stereo unspecified), the Potency entry in experiment [1], in [4], in experiment [6] and in [8] was “inactive” throughout. For the same molecule, the result in experiment [2], in [3], in experiment [5], in [7] and in [9] was inactive.
Turning to `CC(C)c1ccc2oc3nc(N)c(C(=O)O)cc3c(=O)c2c1`, the Potency entry in [1], in experiment [4], in [10] and in experiment [8] was “inactive” each time. In addition, the result in experiment [2], in [3], in experiment [5], in experiment [7] and in experiment [9] was inactive. Also, the Potency in [6] is 266 nM (active).
As to `Cc1nc(-c2ccc(OCC(C)C)c(C#N)c2)sc1C(=O)O`, the Potency entry in experiment [1], in experiment [4], in experiment [10] and in [8] was “inactive” in each case. The result in [2], in [3], in experiment [5], in experiment [7] and in experiment [9] was inactive. Moreover, the Potency in experiment [6] was 335 nM (active).
As for `C[N+](C)(C)CC[N+]1(C)Cc2c(Cl)c(Cl)c(Cl)c(Cl)c2C1`, the Potency result in [1], in [10], in [6] and in experiment [8] was “inactive” in each case. Further, the outcome in experiment [2], in experiment [3], in [5] and in [7] was inactive.
Consider `O=C(O)/C=C/c1ccc(/C=C/C(=O)O)cc1`, for which the Potency entry in experiment [1] and in experiment [4] was “inactive” throughout. The outcome in [2], in experiment [3] and in experiment [7] was inactive. In addition, the Potency in experiment [6] was 1340 nM (active).
As for `C1COCCO1`, the Potency entry in experiment [1], in [4] and in [6] was “inactive” each time. Moreover, the outcome in experiment [2], in [3], in experiment [5], in experiment [7] and in experiment [9] was inactive.
Take `CC1(C)OC(=O)Nc2ccc(Br)cc21`: the Potency result in experiment [1], in experiment [6] and in experiment [8] was “inactive” each time. The outcome in experiment [2], in [3], in experiment [5], in [7] and in [9] was inactive. Also, in experiment [4], the Potency was 9440 nM (active).
As for `CCCC(=O)O[C@]1(C(=O)CCl)[C@@H](C)C[C@H]2[C@@H]3CCC4=CC(=O)C=C[C@]4(C)[C@@]3(F)C(=O)C[C@@]21C`, the Potency result in [1], in experiment [4], in experiment [10], in [6] and in experiment [8] was “inactive” in each case. Further, the result in experiment [2], in experiment [3], in experiment [5], in experiment [7] and in experiment [9] was inactive.
